Reference: the supplement of paper PMC12582362
Where a name gives a salt, the structure may show the parent alone. The whole screen tested about 1,500 compounds, of which about 30 (2%) showed activity. The sample holds actives, similar compounds and a random draw of the others, so the mix is not that of the screen.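 The calls were made as follows: active = robust z-score below -2; a few such results were not called.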

What follows are compounds tested on optoTopBP1 Flp-In 293 T-REx (HEK293) cells (assay: light-induced TopBP1 condensate (nuclear foci) count, plate-normalised robust z-score vs non-control wells; higher = more TopBP1 condensates (negative = condensation inhibitor), active = hit call of the paper). Settings: 10 µM; incubation time 2 h.

SMILES	light-induced TopBP1 condensate (z-score)
CC(=O)OC[C@H]1O[C@@H]([S-])[C@H](OC(C)=O)[C@@H](OC(C)=O)[C@@H]1OC(C)=O.CCP(CC)CC.[Au+] [Auranofin]	-4.74 (active)
CC(=O)[C@@]1(O)CC[C@H]2[C@@H]3C[C@H](C)C4=CC(=O)C=C[C@]4(C)[C@@]3(F)[C@@H](O)C[C@@]21C [Fluorometholone]	-0.232 (inactive)
O=C1c2cccc(O)c2C(=O)c2c(O)cccc21 [1,8-Dihydroxyanthraquinone]	-2.97 (active)
CC(NN)c1ccccc1 (stereo not drawn) [Mebanazine]	0.298 (inactive)
N[C@H](Cc1ccccc1)C(=O)O [D-phenylalanine]	-1.1 (inactive)
CCCCCCCCCCCCCCCC[N+](C)(C)CCN(Cc1ccc(OC)cc1)c1ncccn1 [Thonzonium bromide]	-2.49 (active)
C[N+](C)(C)C[C@H](O)CC(=O)[O-] [Levocarnitine]	0.0352 (inactive)
Cn1cc([S+](C)[O-])c(=O)c2ccc(F)cc21 (stereo not drawn) [Flosequinan]	0.501 (inactive)
CC(=O)OC[C@H]1O[C@@H](n2ncc(=O)[nH]c2=O)[C@H](OC(C)=O)[C@@H]1OC(C)=O [Azaribine]	0.84 (inactive)
O=C(Cn1cnnn1)N[C@@H]1C(=O)N2C(C(=O)O)=C(CSc3nncs3)CS[C@H]12 [Ceftezole]	-0.707 (inactive)
O=C(O)CCNC(=O)c1ccccc1 [Betamipron]	-0.17 (inactive)
O=C1OCCN1/N=C/c1ccc([N+](=O)[O-])o1 [Furazolidone]	-0.718 (inactive)
CC(C)CN(C[C@@H](O)[C@H](Cc1ccccc1)NC(=O)O[C@H]1CCOC1)S(=O)(=O)c1ccc(N)cc1 [Amprenavir]	1.18 (inactive)
CC(=O)Nc1c(I)c(NC(C)=O)c(I)c(C(=O)O)c1I [Diatrizoic acid dihydrate]	-0.965 (inactive)
CCc1oc2ccccc2c1C(=O)c1ccc(O)cc1 [Benzarone]	1.57 (inactive)
C[C@H](O)[C@H](O)[C@H]1CNc2[nH]c(N)nc(=O)c2N1 [Sapropterin dihydrochloride]	0.574 (inactive)
CO[C@@]12[C@H](COC(N)=O)C3=C(C(=O)C(C)=C(N)C3=O)N1C[C@@H]1N[C@@H]12 [Mitomycin C]	-0.867 (inactive)
CCOc1ccccc1OCCN[C@H](C)Cc1ccc(OC)c(S(N)(=O)=O)c1 [(R)-Tamsulosin hydrochloride]	0.258 (inactive)
Nc1ccn([C@H]2CC[C@@H](CO)O2)c(=O)n1 [Zalcitabine]	0.161 (inactive)
COC(=O)Nc1nc2cc(C(=O)c3cccs3)ccc2[nH]1 [Nocodazole]	-1.07 (inactive)
COc1cc(NS(=O)(=O)c2ccc(N)cc2)nc(OC)n1 [Sulfadimethoxine]	0.224 (inactive)

SMILES	light-induced TopBP1 condensate (z-score)
CC(C)=CCC1C(=O)N(c2ccccc2)N(c2ccccc2)C1=O [Feprazone]	1.11 (inactive)
CCCCc1ccc2[nH]c(NC(=O)OC)nc2c1 [Parbendazole]	-0.867 (inactive)
O=C(NCCCN1CCOCC1)c1ccc(Cl)cc1 [Eprobemide]	0.149 (inactive)
CO/N=C(\C(=O)N[C@@H]1C(=O)N2C(C(=O)[O-])=C(C[n+]3ccn4ncccc43)CS[C@H]12)c1nsc(N)n1 [Cefozopran hydrochloride]	0.96 (inactive)
O=C(c1cc(O)c(O)c(O)c1)c1ccc(O)c(O)c1O [Exifone]	0.683 (inactive)
C[C@H](NCc1ccc(OCc2cccc(F)c2)cc1)C(N)=O [Safinamide]	-0.127 (inactive)
CN(C)CCOC1=Cc2ccccc2Sc2ccc(Cl)cc21 [Zotepine]	0.612 (inactive)
CC(N)C12CC3CC(CC(C3)C1)C2 (stereo not drawn) [Rimantadine Hydrochloride]	-0.685 (inactive)
CN1CCCCC1CCN1c2ccccc2Sc2ccc([S+](C)[O-])cc21 (stereo not drawn) [Mesoridazine besylate]	0.412 (inactive)
CC(C)(C)C(=O)OCOC(=O)[C@@H]1N2C(=O)[C@@H](/N=C/N3CCCCCC3)[C@H]2SC1(C)C [Pivmecillinam hydrochloride]	0.64 (inactive)
C=C1c2c(Cl)ccc(O)c2C(=O)C2=C(O)[C@]3(O)C(=O)C(C(N)=O)=C(O)[C@@H](N(C)C)[C@@H]3[C@@H](O)[C@H]12.O=C(O)c1cc(S(=O)(=O)O)ccc1O [Meclocycline sulfosalicylate]	0.506 (inactive)
N[C@@H](CCC(=O)N[C@@H](CS)C(=O)NCC(=O)O)C(=O)O [Glutathione]	1.35 (inactive)
CC[C@H]1OC(=O)[C@H](C)[C@@H](O[C@H]2C[C@@](C)(OC)[C@@H](O)[C@H](C)O2)[C@H](C)[C@@H](O[C@@H]2O[C@H](C)C[C@H](N(C)C)[C@H]2O)[C@](C)(O)C[C@@H](C)/C(=N\OCOCCOC)[C@H](C)[C@@H](O)[C@]1(C)O [Roxithromycin]	0.222 (inactive)
N#Cc1cc(NC(=O)C(=O)O)c(Cl)c(NC(=O)C(=O)O)c1 [Lodoxamide]	0.686 (inactive)
O=P(O)(O)C(O)(Cc1cccnc1)P(=O)(O)O [Risedronic acid monohydrate]	-0.826 (inactive)
CC(C)[C@H](N)C(=O)OCC(CO)OCn1cnc2c(=O)nc(N)[nH]c21 (stereo partly drawn) [Valganciclovir hydrochloride]	0.111 (inactive)
CCOC(=O)C1=C(COCCN)NC(C)=C(C(=O)OC)C1c1ccccc1Cl (stereo not drawn) [Amlodipine]	-1.57 (inactive)
CO[C@@H]1[C@@H](O[C@@H]2O[C@H](C)[C@@H](O[C@H]3C[C@@](C)(O)[C@@H](O)[C@H](C)O3)[C@H](N(C)C)[C@H]2O)[C@@H](CC=O)C[C@@H](C)[C@@H](O[C@H]2CC[C@H](N(C)C)[C@@H](C)O2)/C=C/C=C/C[C@@H](C)OC(=O)C[C@H]1OC(C)=O [Acetyl spiramycin]	-0.0623 (inactive)
CC[C@@]1(O)C(=O)OCc2c1cc1n(c2=O)Cc2cc3c(CN(C)C)c(O)ccc3nc2-1 [Topotecan]	-2.31 (active)
CC(C)[C@H]1CC[C@H](C(=O)N[C@H](Cc2ccccc2)C(=O)O)CC1 [Nateglinide]	-0.706 (inactive)
O=C1c2c(O)cccc2Cc2cccc(O)c21 [Anthralin]	-0.589 (inactive)

SMILES	light-induced TopBP1 condensate (z-score)
Cc1cccc(C)c1OCC(=O)N[C@@H](Cc1ccccc1)[C@@H](O)C[C@H](Cc1ccccc1)NC(=O)[C@H](C(C)C)N1CCCNC1=O [Lopinavir]	0.599 (inactive)
O=C(Oc1cccc2cccnc12)c1ccccc1 [Benzoxiquine]	-0.428 (inactive)
COC(=O)Nc1nc2cc([S+]([O-])c3ccccc3)ccc2[nH]1 (stereo not drawn) [Oxfendazol]	0.733 (inactive)
CC(COc1ccccc1)NN (stereo not drawn) [Phenoxypropazine dihydrochloride]	0.724 (inactive)
NC[C@@H]1O[C@@H](O[C@H]2[C@H](O)[C@@H](O[C@H]3O[C@H](CO)[C@@H](O)[C@H](N)[C@H]3O)[C@H](N)C[C@@H]2N)[C@@H](O)[C@H](O)[C@H]1O [Kanamycin A sulfate]	0.0568 (inactive)
CC/C=C(\C(=O)N[C@@H]1C(=O)N2C(C(=O)OCOC(=O)C(C)(C)C)=C(COC(N)=O)CS[C@H]12)c1csc(N)n1 [Cefcapene pivoxil hydrochloride]	-0.782 (inactive)
Nc1ccn([C@@H]2O[C@H](CO)[C@@H](O)C2(F)F)c(=O)n1 [Gemcitabine]	-2.33 (active)
OC[C@H]1O[C@@H](c2ccc(Cl)c(Cc3ccc(O[C@H]4CCOC4)cc3)c2)[C@H](O)[C@@H](O)[C@@H]1O [Empagliflozin]	0.47 (inactive)
Cn1c(=O)c2c(ncn2CCO)n(C)c1=O [Etofylline]	0.502 (inactive)
CCOc1ccc2c(c1)C(C)=CC(C)(C)N2 [Ethoxyquin]	0.549 (inactive)
Cn1ccnc1S [Methimazole]	-0.456 (inactive)
CCN(CCO)CCCC(C)Nc1ccnc2cc(Cl)ccc12 (stereo not drawn) [Hydroxychloroquine sulfate]	-1.68 (inactive)
CCOCCn1c(N2CCCN(C)CC2)nc2ccccc21 [Emedastine]	-0.971 (inactive)
CNCCCC1c2ccccc2C=Cc2ccccc21 [Protriptyline hydrochloride]	-2.86 (active)
CC(C)(C)C(O)/C=C/c1ccc2c(c1)OCO2 (stereo not drawn) [Stiripentol]	1.26 (inactive)
O=C(NCCO[N+](=O)[O-])c1cccnc1 [Nicorandil]	0.468 (inactive)
C#Cc1cccc(Nc2ncnc3cc(OCCOC)c(OCCOC)cc23)c1 [Erlotinib]	1.27 (inactive)
OCCN1CCN(CC/C=C2/c3ccccc3Sc3ccc(Cl)cc32)CC1 [Zuclopenthixol dihydrochloride]	-0.966 (inactive)
CC(C)(CO)[C@@H](O)C(=O)NCCCC(=O)O [Hopantenate calcium]	0.00401 (inactive)
Cc1cc(/C=C/c2ccc3cc(N(C)C)ccc3[n+]2C)c(C)n1-c1ccccc1 [Pyrvinium pamoate]	-4.74 (active)
O=C(CCCl)NCc1ccccc1 [Beclamide]	0.736 (inactive)
